UHRF1 binding: human UHRF1 methylated DNA binding inhibitors; UHRF1 binding to methylated oligo, TR-FRET; inhibition, % at 4.4 µM; hit rate 0.75% among 370,000; AID 687016; in the data active = inhibition above about 21%;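 also: UHRF1 SRA domain binding a hemimethylated CpG hairpin DNA probe; 0% = median of test compound wells and 100% = reference inhibitor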
MBD2 inh: MBD2-methylated oligo binding inhibition. Q9UBB5. TR-FRET, MBD2 binding to methylated oligonucleotide. inhibition, % at 4.4 µM. hit rate 0.31% among 370,000. AID 686964; in the data active = inhibition above about 13%
Neddyl block: blocks human cullin neddylation | TR-FRET cullin neddylation, biochemical | calls only at 25 µM | hit rate 0.58% among 360,000; in the data active = inhibition above about 36%
UBC13 polyUb: inhibitors of human UBC13 polyubiquitin chain formation; P61088; TR-FRET; inhibition, % at 20 µM; hit rate 0.47% among 330,000; AID 485273; in the data active = inhibition above about 45%, passing the limit was not always enough; inconclusive = no clear call, values can overlap the other calls
Casp3 UBC13 ctr: counter-screen for UBC13 inhibitors: human caspase-3 inhibition; Recombinant caspase-3, Caspase-Glo 3/7 luminescence, 60 min; hit rate 4% among 1,400; inhibition, % at 20 µM; shares compounds with UBC13 polyUb;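 active = mean inhibition across replicates above about 26%, limit read from the data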;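 also: plate controls were DMSO with caspase-3 for no effect and DMSO wells lacking enzyme for full effect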
Target sequence (P42574 whole entry, looked up): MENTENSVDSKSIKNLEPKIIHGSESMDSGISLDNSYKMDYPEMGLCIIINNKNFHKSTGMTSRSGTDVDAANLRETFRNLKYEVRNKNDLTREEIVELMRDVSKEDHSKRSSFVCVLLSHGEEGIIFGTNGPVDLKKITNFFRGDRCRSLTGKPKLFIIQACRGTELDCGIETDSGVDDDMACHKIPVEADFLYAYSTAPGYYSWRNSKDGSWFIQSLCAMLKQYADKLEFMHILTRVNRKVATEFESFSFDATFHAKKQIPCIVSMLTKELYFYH
UBC13 conf: confirmation of human UBC13 polyubiquitin inhibitors. shares compounds with UBC13 polyUb. UBC13 polyubiquitination, TR-FRET, biochemical. inhibition, % at 10 µM. hit rate 68% among 1,400. AID 488859; in the data active = inhibition above about 45%; inconclusive = no clear call, values can overlap the other calls
* marks the source's active call; other numbers are inactive results; i = inactive; ? = inconclusive; . = not tested or not shown; ! = a repeat was not active. The list is not random: actives were taken first. Their share in the collection is about 1.8%.

SMILES | UHRF1 binding | MBD2 inh | Neddyl block | UBC13 polyUb | Casp3 UBC13 ctr | UBC13 conf
COc1ccc(CCN2CC(C(=O)NCc3cnn(C)c3)CCC2=O)cc1 (centres undefined) | -3 | -5 | i | . | . | .
CCCCCCCNC(=O)C1(CC2CC(c3cccc(Br)c3)=NO2)CCNCC1 (centres undefined) | -1 | -5 | i | 96* | 4 | 99*
COc1cccc2oc3ccc(C#CC4(N)CCCCC4)cc3c(=O)c12 | -8 | 9 | . | 53* | 80* | 40
Cc1[nH]c(=S)c(C#N)c(-c2ccccc2)c1C(=O)Nc1ccccc1 | 3 | 2 | i | 51* | 3 | ?
O=C(NCCCCCCNC(=O)c1ccccc1O)c1ccccc1O | 1 | -3 | i | ? | . | .
CCOC(=O)c1c(NC(=O)COc2ccccc2C#N)sc2c1CC(C)(C)NC2(C)C | 3 | 0 | i | 76* | -3 | 105*
COC(=O)C1=C(C)N(Cc2ccccc2)C(=NCCc2c[nH]c3ccccc23)N[C@H]1c1ccccc1 | . | . | i | 38 | . | .
Cn1c(=O)c2c(SCC(=O)N3CCN(c4ccccc4)CC3)nc(C3CC3)nc2n(C)c1=O | 0 | -1 | i | 63* | -2 | ?
CCCCCCCCCCCCCCCC[n+]1cccc(C(=O)N(CC)CC)c1 | -2 | -3 | i | 70* | -2 | 94*
CCOC(=O)c1cnc(N)nc1-c1ccccc1 | 0 | 2 | i | . | . | .
Cc1c(Br)c([N+](=O)[O-])nn1CCCC(=O)Nc1c(C)n(C)n(-c2ccccc2)c1=O | -2 | 4 | i | 49* | 3 | 42
COc1ccc(S(=O)(=O)N2CCN(c3ccc4nnc(-c5ccccc5)n4n3)CC2)cc1 | 2 | -3 | i | 51* | -4 | 32
N#C[C@H]1C(O)C(O)c2ccccc2N1C(=O)c1ccccc1 (some centres undefined) | -2 | -4 | i | 58* | 3 | 9
COC(=O)c1c[nH]c(=O)c2ccccc12 | 0 | -2 | i | 6 | . | .
CCC1(c2ccccc2)NC(=O)N(CC(=O)Nc2cc(Cl)ccc2N2CCN(C)CC2)C1=O (centres undefined) | -1 | 5 | i | 87* | 2 | 66*
COC(=O)N=Nc1c(O)n(Cc2ccccc2)c2ccccc12 | -3 | 0 | i | 15 | . | .
CCCCN1C(=N)N([C@@H](C)CN2CCC[C@H]2CN2C(N)=NC[C@H]2CC(C)C)C[C@H]1Cc1ccccc1 | 2 | -2 | i | 27 | . | .
COc1ccc(CN2CC(C(=O)NCCCN3CCCCCC3)CC2=O)cc1 (centres undefined) | 1 | -3 | i | 23 | . | .
Cc1nc2ccccc2c2oc(C(=O)N3CCC(N4CCCCC4)CC3)cc12 | . | . | i | 61* | 0 | 44
CCOC(=O)C1=C(COCCN)NC(C)=C(C(=O)OC)C1c1ccccc1Cl (centres undefined) | 1 | -4 | . | 61*! | 3 | 37
Cc1cccc(N(C(=O)c2snc(C(N)=O)c2N)C(C(=O)NC2CCCC2)c2ccco2)c1 (centres undefined) | -3 | 0 | . | 79* | 3 | 76*
COc1ccc(S(=O)(=O)Nc2ccc(C)cn2)cc1 | 0 | 0 | i | 46* | -2 | -3
Oc1ccccc1Nc1nc(NCc2ccccc2)c2ccccc2n1 | -2 | 0 | i | 50* | -4 | 49*
CCOC(=O)N1CCC(c2cc(=O)n3[nH]c(C)c(-c4ccc(F)cc4)c3n2)CC1 | 1 | -1 | . | -24 | . | .
COc1cc(C(CCN2CCCCC2)c2c(OC)cc(OC)c3c(-c4ccccc4)cc(=O)oc23)cc(OC)c1OC (centres undefined) | 2 | -1 | i | 48* | -2 | 29
CCNC(=O)C1(C)CCCN1Cc1cccc(C(F)(F)F)c1 (centres undefined) | 1 | 4 | i | . | . | .
Cc1cc(C)c2sc(N(CCCN(C)C)C(=O)c3ccc(S(=O)(=O)N(C)Cc4ccccc4)cc3)nc2c1 | -1 | 1 | i | 96* | 2 | 115*
